This passage reports growth inhibition results from PubChem BioAssay (NCI).

This is part of a sample that, as a whole, favours compounds with a hit. Of some 79,000 tested, about 15% had one in any assay. A number with no mark means an inactive call. The source made the active and inactive calls. No stated cut-off is given here; in the data, active means growth inhibition above about 70%; inactive means the rest.

The nature of the first experiment: NCI Yeast Anticancer Drug Screen. Data for the sgs1 mgt1 strain (AID 161).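 Further: 0% = growth of cultures given vehicle only.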 As to conditions: S. cerevisiae sgs1 mgt1 strain, at 50.0 µM, hits give high values. Summed up:
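Growth of a repair-deficient yeast mutant was monitored after compound treatment and expressed as inhibition relative to vehicle-treated cultures.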
With `NC1=C(O)/C(=N/NS(=O)(=O)c2ccccc2)C(c2cccc(Cl)c2)O1` (configuration not stated), the growth inhibition is 48.5%.

Regarding `O=C1O/C(=C(\Br)c2cccc3ccccc23)c2ccccc21`, the growth inhibition is -34%.

Turning to `O=C1c2cccc3cccc(c23)C(=O)N1C(Cc1ccccc1)c1ccccc1` (configuration not stated), the growth inhibition is -15.1%.

On to `CC(=O)Nc1ccc(/C=C/C(=O)c2sc(-c3cccnc3)nc2C)cc1`, for which the growth inhibition was 3.25%.

`O=S(=O)(c1ccc(Br)cc1)N1CCN(S(=O)(=O)c2ccc(Br)cc2)CC1`: the growth inhibition is -35.2%.

With `Cc1nc2nc[nH]n2c1N=Nc1ccccc1`, the growth inhibition is -9.5%.

For the molecule `CCOc1ccc(C(C)(CC)c2cc3c(cc2OC)OCO3)cc1` (configuration not stated), the growth inhibition is -23.3%.

`O=C1C(O)=C(Br)C(=O)C(O)=C1Br`: the growth inhibition was 10.1%.

Turning to `CCOC(=O)C(CC(c1ccc2c(c1)OCO2)C(C(=O)N(C(C)C)C(C)C)[N+](=O)[O-])C(=O)OCC` (configuration not stated), the growth inhibition was 60.5%.

In the case of `OC(CBr)c1cc(-c2ccccc2)nc2c(Cl)cc(Cl)cc12` (configuration not stated), the growth inhibition is 33.6%.

Take `COC1CC(NC(C)=O)C2OC(c3ccccc3)OCC2O1` (configuration not stated): the growth inhibition is -10.2%.

Consider `COc1cc2c(c(OC)c1OC)-c1ccc(OC)c(=O)cc1C(NC(=O)CCCCCNc1ccc(N=[N+]=[N-])cc1[N+](=O)[O-])CC2` (configuration not stated), for which the growth inhibition was 45%.

`CC1(C)N=C(N)N=C(N)N1c1ccc(CCCCc2ccccc2)cc1`: the growth inhibition is 99.8% (active).

On to `Cn1c(=O)c(C(=O)NC23CC4CC(CC(C4)C2)C3)c(O)c2ccccc21`, for which the growth inhibition is -46.5%.

Turning to `NC(=O)C1CCCCC1C(=O)O` (configuration not stated), the growth inhibition is 6.65%.

On to `Cc1ccncc1.[O]=[Ge].[O]=[Ge].[O]=[Ge].[O]=[Ge].[O]=[Ge].[O]=[Ge][OH].[O]=[Ge][OH]`, for which the growth inhibition was -42.5%.

Consider `CCCCCCCCCCCCSC(=O)CCC(=O)O`, for which the growth inhibition is 13.8%.

`CS(=O)(=O)OCC(CCl)(CCl)CCl`: the growth inhibition is 0.15%.

Consider `Oc1ccc(Br)cc1C(=S)N1CCOCC1`, for which the growth inhibition is 4.45%.

Consider `CCCCCCCCCCC(C(=O)O)C1(C(=O)O)CCC(=O)O1` (configuration not stated), for which the growth inhibition is -5.8%.

Regarding `COc1ccc(C=O)c(C(=O)O)c1OC`, the growth inhibition was -2.8%.

As for `c1ccc(CCC2OCC(c3ccccc3)O2)cc1` (configuration not stated), the growth inhibition was -3.2%.

The nature of another experiment: NCI Yeast Anticancer Drug Screen. Data for the cln2 rad14 strain (AID 165).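 Further: 0% = growth equal to vehicle treated cultures.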 As to conditions: S. cerevisiae cln2 rad14 strain, at 50.0 µM, hits give high values. Put shortly: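 Relative to vehicle controls, growth inhibition of compound-treated cln2 rad14 yeast was recorded.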
In the case of `Oc1ccc2nccnc2c1`, the growth inhibition was -1.6%.

Turning to `CCC1(COC(NC(=O)c2ccccc2)(C(F)(F)F)C(F)(F)F)COC1`, the growth inhibition is 14.1%.

`CCOC(=O)CC1(O)Oc2cc3c(cc2C(c2cc(OC)c(OC)c(OC)c2)C1C(=O)OCC)OCO3` (configuration not stated): the growth inhibition was -0.55%.

As for `CC(=O)/C(C)=C\C1C(C)=CCCC1(C)C` (configuration not stated), the growth inhibition is -23.3%.

As for `C1=CC2CCC1C1CSCC21` (configuration not stated), the growth inhibition was -33.8%.

In the case of `Nc1nc2ncc(=O)[nH]c2c(=O)[nH]1`, the growth inhibition was -31.3%.

On to `COc1ccc2c(c1)OC(OC)(c1ccc(OC)c(OC)c1)C(O)(OC)C2=O` (configuration not stated), for which the growth inhibition is 19.6%.

For `COC(=O)C1C(C)C1c1ccc2c(c1)OCO2` (configuration not stated), the growth inhibition was -3.7%.

As to `CSc1nc2c(cnn2C)c(=O)[nH]1`, the growth inhibition is -4.55%.

`O=C(Nc1ccc(F)cc1)Nc1ccc(I)cc1`: the growth inhibition was 15.4%.

For `CN(C)c1ccc(/C=N/N=C2\C(=O)Nc3c(Cl)cc(Cl)cc32)cc1`, the growth inhibition is 43.1%.

Take `O=C(Nc1cc(-c2ccccc2)nn1-c1ccccc1)c1ccc(Cl)cc1`: the growth inhibition is 15.2%.

Turning to `O=C(O)c1cnc2cc3c(cc2c1Nc1cccc(Cl)c1)OCO3`, the growth inhibition was -27.5%.

`O=C(NCCN1CCOCC1)c1ccc(C(=O)NCCN2CCOCC2)cc1`: the growth inhibition is 17.5%.

As to `OCC1NC(COC2OC(CO)C(O)C(O)C2O)C(O)C(O)C1O` (configuration not stated), the growth inhibition is 17.1%.

With `CC(C)Sc1nc(NC(=O)N(C)N=O)cc(=O)[nH]1`, the growth inhibition was 27.5%.

In the case of `S=C(S)NCCCn1ccnc1`, the growth inhibition is -15.9%.

On to `C=Cc1ccc(C[n+]2cccc(C(N)=O)c2)cc1`, for which the growth inhibition was -1.75%.

Take `NC1=C(O)/C(=N/NS(=O)(=O)c2ccccc2)C(c2cccc(Cl)c2)O1` (configuration not stated): the growth inhibition is 13.8%.

For the molecule `O=C1O/C(=C(\Br)c2cccc3ccccc23)c2ccccc21`, the growth inhibition is 11.2%.

As to `O=C1c2cccc3cccc(c23)C(=O)N1C(Cc1ccccc1)c1ccccc1` (configuration not stated), the growth inhibition was -4.2%.

`CC(=O)Nc1ccc(/C=C/C(=O)c2sc(-c3cccnc3)nc2C)cc1`: the growth inhibition is 17.9%.

Turning to `O=S(=O)(c1ccc(Br)cc1)N1CCN(S(=O)(=O)c2ccc(Br)cc2)CC1`, the growth inhibition was -43.2%.

With `Cc1nc2nc[nH]n2c1N=Nc1ccccc1`, the growth inhibition was -13%.

Consider `CCOc1ccc(C(C)(CC)c2cc3c(cc2OC)OCO3)cc1` (configuration not stated), for which the growth inhibition is 3.55%.

With `O=C1C(O)=C(Br)C(=O)C(O)=C1Br`, the growth inhibition was -12.1%.

Consider `CCOC(=O)C(CC(c1ccc2c(c1)OCO2)C(C(=O)N(C(C)C)C(C)C)[N+](=O)[O-])C(=O)OCC` (configuration not stated), for which the growth inhibition is 16.2%.

Turning to `OC(CBr)c1cc(-c2ccccc2)nc2c(Cl)cc(Cl)cc12` (configuration not stated), the growth inhibition is -16.7%.

On to `COC1CC(NC(C)=O)C2OC(c3ccccc3)OCC2O1` (configuration not stated), for which the growth inhibition was 6.1%.

Regarding `COc1cc2c(c(OC)c1OC)-c1ccc(OC)c(=O)cc1C(NC(=O)CCCCCNc1ccc(N=[N+]=[N-])cc1[N+](=O)[O-])CC2` (configuration not stated), the growth inhibition is 36%.

In the case of `CC1(C)N=C(N)N=C(N)N1c1ccc(CCCCc2ccccc2)cc1`, the growth inhibition is 99.3% (active).

As to `Cn1c(=O)c(C(=O)NC23CC4CC(CC(C4)C2)C3)c(O)c2ccccc21`, the growth inhibition was -16.3%.

Turning to `NC(=O)C1CCCCC1C(=O)O` (configuration not stated), the growth inhibition was -10.7%.

Turning to `Cc1ccncc1.[O]=[Ge].[O]=[Ge].[O]=[Ge].[O]=[Ge].[O]=[Ge].[O]=[Ge][OH].[O]=[Ge][OH]`, the growth inhibition is -23.1%.

As for `CCCCCCCCCCCCSC(=O)CCC(=O)O`, the growth inhibition was -29.9%.

Consider `CS(=O)(=O)OCC(CCl)(CCl)CCl`, for which the growth inhibition is 3.2%.

On to `Oc1ccc(Br)cc1C(=S)N1CCOCC1`, for which the growth inhibition is 3.6%.

As to `CCCCCCCCCCC(C(=O)O)C1(C(=O)O)CCC(=O)O1` (configuration not stated), the growth inhibition was 11.4%.

With `COc1ccc(C=O)c(C(=O)O)c1OC`, the growth inhibition was 17.2%.

With `c1ccc(CCC2OCC(c3ccccc3)O2)cc1` (configuration not stated), the growth inhibition was -35.9%.
